Experimental data: PubChem BioAssay (Tox21)
Results filed as inconclusive are left out. The source made the active and inactive calls. Unless noted, calls come from the whole dose curve; as a rule, active = well fitted curve in the direction sought with a large enough effect in the repeat runs; inconclusive = weak or mixed curves; inactive = no such curve, though single readings can be large; an effect the other way counts as inactive or inconclusive.

Experiments:
[1] = A CellTox Green Cytotoxicity Assay to monitor cytotoxicity in HepG2 cells - 8 hour (AID 1224890); note: nearly all actives have a fitted effect of over 45% in size
In short: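 HepG2 cells were seeded together with the CellTox Green dye at 600 cells/well, left 5 h at 37 C/5% CO2, then given compounds in DMSO. Fluorescence from dye bound to dead-cell DNA was read repeatedly over 40 h of treatment at 37 C.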

[2] = qHTS assay to identify small molecule antagonists of the estrogen receptor alpha (ER-alpha) signaling pathway using the BG1 cell line in the presence of 0.1 nM 17-beta-estradiol - cell viability counter screen (AID 1259241); note: nearly all actives have a fitted effect of over 40% in size
In short: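 CellTiter-Fluor read (30 min, 37C) on ER-alpha/ERE-luc VM7Luc4E2 cells; 22 hr compound treatment; agonist 0.1 nM E2 final; same-well multiplex.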

[3] = qHTS assay to identify small molecule antagonists of the androgen receptor (AR) signaling pathway using the MDA cell line in the presence of 0.5 nM R1881 - cell viability counter screen (AID 1259242); note: nearly all actives have a fitted effect of over 45% in size
In short: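 MDA-kb2 cells (human breast carcinoma, stably carrying MMTV-luciferase reporter) were exposed to compounds with 0.5 nM R1881 (final) for 16 hr at 37C, 0% CO2; viability then read as live-cell protease fluorescence (CellTiter-Fluor, 30 min) in the same wells.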

[4] = biological target: Androgen receptor (Homo sapiens) (UniProt P10275); test: qHTS assay to identify small molecule antagonists of the androgen receptor (AR) signaling pathway using the MDA cell line in the presence of 0.5 nM R1881 (AID 1259243); note: nearly all actives have a fitted effect of over 50% in size
Androgen receptor (Homo sapiens), sequence (P10275 whole entry, looked up): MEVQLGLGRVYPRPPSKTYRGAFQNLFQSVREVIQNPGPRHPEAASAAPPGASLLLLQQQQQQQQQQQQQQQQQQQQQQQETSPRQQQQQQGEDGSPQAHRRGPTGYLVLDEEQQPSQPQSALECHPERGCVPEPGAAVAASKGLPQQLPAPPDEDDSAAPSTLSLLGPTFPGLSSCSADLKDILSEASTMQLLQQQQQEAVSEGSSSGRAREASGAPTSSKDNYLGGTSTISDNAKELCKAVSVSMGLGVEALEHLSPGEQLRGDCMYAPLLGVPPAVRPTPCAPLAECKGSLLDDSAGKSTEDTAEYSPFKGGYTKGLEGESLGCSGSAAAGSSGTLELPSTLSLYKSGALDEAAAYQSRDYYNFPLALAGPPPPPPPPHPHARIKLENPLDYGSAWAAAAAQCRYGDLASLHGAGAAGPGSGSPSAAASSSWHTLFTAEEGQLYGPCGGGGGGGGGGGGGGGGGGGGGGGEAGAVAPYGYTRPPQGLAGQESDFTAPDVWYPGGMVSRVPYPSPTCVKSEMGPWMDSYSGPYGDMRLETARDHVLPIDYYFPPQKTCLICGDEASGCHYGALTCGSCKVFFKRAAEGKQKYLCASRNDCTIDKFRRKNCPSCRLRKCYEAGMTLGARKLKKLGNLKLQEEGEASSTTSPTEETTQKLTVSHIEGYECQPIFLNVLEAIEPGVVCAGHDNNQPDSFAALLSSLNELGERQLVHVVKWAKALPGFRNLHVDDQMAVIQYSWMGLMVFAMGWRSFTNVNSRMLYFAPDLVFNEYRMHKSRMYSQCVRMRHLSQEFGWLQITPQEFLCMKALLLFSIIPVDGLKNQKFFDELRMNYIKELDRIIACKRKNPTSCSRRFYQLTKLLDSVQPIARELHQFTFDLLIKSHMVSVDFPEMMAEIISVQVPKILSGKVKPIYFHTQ
In short: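 MDA-kb2 human breast carcinoma cells carrying an MMTV-luciferase reporter (AR- and GR-responsive) were plated, rested 5 hr at 37C, dosed with compounds, then stimulated with 0.5 nM R1881 (final) for 16 hr; luminescence was read after ONE-Glo.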

[5] = biological target: Estrogen receptor (Homo sapiens) (UniProt P03372); test: qHTS assay to identify small molecule antagonists of the estrogen receptor alpha (ER-alpha) signaling pathway using the BG1 cell line in the presence of 0.1 nM 17-beta-estradiol (AID 1259244); note: nearly all actives have a fitted effect of over 50% in size
Estrogen receptor (Homo sapiens), sequence (P03372 whole entry, looked up): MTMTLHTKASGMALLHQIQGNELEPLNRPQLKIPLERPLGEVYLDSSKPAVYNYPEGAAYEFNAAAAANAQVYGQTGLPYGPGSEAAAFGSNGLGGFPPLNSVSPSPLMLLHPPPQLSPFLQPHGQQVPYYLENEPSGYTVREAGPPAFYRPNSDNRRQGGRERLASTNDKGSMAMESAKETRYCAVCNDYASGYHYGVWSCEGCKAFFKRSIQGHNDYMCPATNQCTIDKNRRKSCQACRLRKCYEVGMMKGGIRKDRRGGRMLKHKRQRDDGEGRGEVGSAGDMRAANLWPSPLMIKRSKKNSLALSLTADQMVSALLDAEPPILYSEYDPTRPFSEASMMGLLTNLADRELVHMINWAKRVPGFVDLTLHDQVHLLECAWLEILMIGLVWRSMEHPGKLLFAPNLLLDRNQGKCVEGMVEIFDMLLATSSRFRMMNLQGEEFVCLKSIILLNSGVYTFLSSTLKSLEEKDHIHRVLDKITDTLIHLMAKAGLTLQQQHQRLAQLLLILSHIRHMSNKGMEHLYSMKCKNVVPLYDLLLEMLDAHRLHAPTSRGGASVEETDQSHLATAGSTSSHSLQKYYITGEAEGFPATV
In short: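 VM7Luc4E2 cells (endogenous full-length ER-alpha, stable 4xERE-luciferase) were grown 5 days in phenol red-free medium with charcoal-stripped FBS, then exposed 22 h at 37C to compounds plus 0.1 nM (final) 17beta-estradiol; ONE-Glo luminescence read-out.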

[6] = qHTS assay to identify small molecule HDAC inhibitors (AID 1259364); note: top concentration of the series differs between compounds; nearly all actives have a fitted effect of over 45% in size
In short: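 Wild-type HCT-116 cells were plated overnight, exposed to compounds for 2 h at 37 °C, then given HDAC-Glo class I/II luminogenic reagent for 30 min at room temperature before luminescence was read.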

[7] = qHTS assay to identify small molecule HDAC inhibitors - cell viability counter screen (AID 1259365); note: series mostly up to about 92 µM; nearly all actives have a fitted effect of over 50% in size
In short: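 To flag cytotoxic hits, 1,500 wild-type HCT-116 cells per well, plated the day before, receive test compounds for 2hr at 37 C before CellTiter-Glo reagent and a luminescence read.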

[8] = qHTS assay to identify small molecule agonists of the sonic hedgehog signaling (Shh) pathway - cell viability counter screen (AID 1259366); note: nearly all actives have a fitted effect of over 50% in size
In short: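 Fluorescence from CellTiter-Fluor reports live cells in this counter screen. NIH/3T3-derived Gli1-Luc reporter cells receive test compounds for 24hr at 37C; reagent goes in at 23hr.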

[9] = qHTS assay to identify small molecule antagonists of the sonic hedgehog signaling (Shh) pathway - cell viability counter screen (AID 1259367); note: nearly all actives have a fitted effect of over 55% in size
In short: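 NIH/3T3-derived Gli1-Luc reporter cells (2,000 per well) rested 4 hr at 37 C, then received DMSO compounds plus conditioned medium. After 23 hr of treatment, CellTiter-Fluor was added for 1 hr at 37C and fluorescence read.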

[10] = qHTS assay to identify small molecule agonists of the sonic hedgehog signaling (Shh) pathway (AID 1259368; calls by dose curve; note: series mostly up to about 92 µM; nearly all actives have a fitted effect of over 15% in size)
In short: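 NIH/3T3-derived 3T3Gli1-Luc cells carrying a stably integrated Gli1 response element–firefly luciferase reporter were plated, left 4 hr at 37 C, then given compounds in DMSO for 24 hr. Luminescence was read 30 min after adding luciferase reagent.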

[11] = qHTS assay to identify small molecule antagonists of the sonic hedgehog signaling (Shh) pathway (AID 1259369; calls by dose curve; note: nearly all actives have a fitted effect of over 45% in size)
In short: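 NIH/3T3-derived 3T3Gli1-Luc cells with stably integrated Gli1-Luc reporter were preincubated 4hr at 37 C, then given compounds in DMSO plus Shh conditioned medium and incubated 24hr. Firefly luciferase luminescence read after 30min reagent at room temperature.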

[12] = biological target: Estrogen receptor beta (Homo sapiens) (UniProt Q92731); test: qHTS assay to identify small molecule agonists of the estrogen receptor beta (ER-beta) signaling pathway (AID 1259377; active = well fitted activation curve with a large enough effect in the signal ratio in the repeat runs, not every such curve was filed as active; the % refers to the signal ratio)
Estrogen receptor beta (Homo sapiens), sequence (Q92731 whole entry, looked up): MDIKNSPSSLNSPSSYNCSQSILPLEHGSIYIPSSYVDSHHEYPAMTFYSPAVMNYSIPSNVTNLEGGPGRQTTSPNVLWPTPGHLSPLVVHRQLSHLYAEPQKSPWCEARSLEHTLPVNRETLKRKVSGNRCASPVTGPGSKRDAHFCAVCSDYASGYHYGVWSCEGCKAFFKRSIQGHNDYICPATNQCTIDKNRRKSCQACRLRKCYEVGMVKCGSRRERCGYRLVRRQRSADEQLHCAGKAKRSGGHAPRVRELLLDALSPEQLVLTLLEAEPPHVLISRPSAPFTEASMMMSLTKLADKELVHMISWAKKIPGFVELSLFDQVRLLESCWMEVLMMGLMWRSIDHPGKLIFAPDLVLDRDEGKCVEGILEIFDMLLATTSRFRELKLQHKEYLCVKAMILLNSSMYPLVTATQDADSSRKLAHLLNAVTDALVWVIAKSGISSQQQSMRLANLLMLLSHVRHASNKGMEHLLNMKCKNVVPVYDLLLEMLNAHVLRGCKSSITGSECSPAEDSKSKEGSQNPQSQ
In short: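 Screening used GripTite ER-beta-UAS-bla cells held in 2% charcoal-stripped FBS medium. After overnight (16 hr) compound incubation at 37C, beta-lactamase activity was detected with a FRET substrate by fluorescence.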

[13] = biological target: Estrogen receptor beta (Homo sapiens) (UniProt Q92731); test: qHTS assay to identify small molecule antagonists of the estrogen receptor beta (ER-beta) signaling pathway (AID 1259378; active = well fitted inhibition curve with a large enough effect in the signal ratio in the repeat runs, not every such curve was filed as active; the % refers to the signal ratio)
In short: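 ER-beta-UAS-bla HEK293T (GripTite) cells in 2% charcoal-stripped FBS medium were preincubated 6 hr at 37C, dosed with compound, then stimulated with 1 nM E2 (final) for 16 hr; beta-lactamase reporter read by B/G FRET fluorescence after 2 hr substrate loading.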

[14] = qHTS assay to identify small molecule agonists of the estrogen receptor beta (ER-beta) signaling pathway - cell viability counter screen (AID 1259380); note: nearly all actives have a fitted effect of over 30% in size
In short: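 ER-beta-UAS-bla HEK293T cells in medium with 2% charcoal-stripped FBS were preincubated 6 hr at 37C, dosed with compound in DMSO for 16 hr, then after the bla read, CellTiter-Glo was added for 30 min at room temperature; luminescence recorded.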

[15] = qHTS assay to identify small molecule antagonists of the estrogen receptor beta (ER-beta) signaling pathway - cell viability counter screen (AID 1259382); note: series mostly up to about 92 µM; nearly all actives have a fitted effect of over 55% in size
In short: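 ER-beta-UAS-bla HEK293T cells (2,000/well, 2% charcoal-stripped FBS) were pre-incubated 6 hr at 37C, then given compound plus 1nM final 17-beta-estradiol for 16 hr. Viability was read in the same wells by CellTiter-Glo luminescence after 30 min at room temperature.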

[16] = biological target: Estrogen receptor (Homo sapiens) (UniProt P03372); test: qHTS assay to identify small molecule agonists of the estrogen receptor alpha (ER-alpha) signaling pathway in the presence of an antagonist (AID 1259383; calls by dose curve; note: top concentration of the series differs between compounds; nearly all actives have a fitted effect of over 15% in size)
In short: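 VM7Luc4E2 cells (endogenous full-length ER-alpha, 4×ERE-luciferase) were precultured 5 days in phenol red-free medium with 10% charcoal-stripped FBS, given 10.0nM ICI-182,780 (final), then treated with compounds at 15 concentrations for 22hr at 37C; luminescence read with ONE-Glo.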

[17] = qHTS assay to identify small molecule agonists or antagonists of the thyroid stimulating hormone receptor (TSHR) signaling pathway - wild type cell line counter screen (AID 1259384; calls by dose curve)
In short: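 Wild-type HEK293 cells were plated 18 h at 37 C/5% CO2, pin-dosed with compound plus Ro20-1724 medium, held 30 min at room temperature, then given cAMP-d2 and anti-cAMP-cryptate; fluorescence was read after 1 h. Fifteen concentrations, triplicate.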

[18] = biological target: Thyrotropin receptor (Homo sapiens) (UniProt P16473); test: qHTS assay to identify small molecule antagonists of the thyroid stimulating hormone receptor (TSHR) signaling pathway (AID 1259385; calls by dose curve; note: nearly all actives have a fitted effect of over 20% in size)
Thyrotropin receptor (Homo sapiens), sequence (P16473 whole entry, looked up): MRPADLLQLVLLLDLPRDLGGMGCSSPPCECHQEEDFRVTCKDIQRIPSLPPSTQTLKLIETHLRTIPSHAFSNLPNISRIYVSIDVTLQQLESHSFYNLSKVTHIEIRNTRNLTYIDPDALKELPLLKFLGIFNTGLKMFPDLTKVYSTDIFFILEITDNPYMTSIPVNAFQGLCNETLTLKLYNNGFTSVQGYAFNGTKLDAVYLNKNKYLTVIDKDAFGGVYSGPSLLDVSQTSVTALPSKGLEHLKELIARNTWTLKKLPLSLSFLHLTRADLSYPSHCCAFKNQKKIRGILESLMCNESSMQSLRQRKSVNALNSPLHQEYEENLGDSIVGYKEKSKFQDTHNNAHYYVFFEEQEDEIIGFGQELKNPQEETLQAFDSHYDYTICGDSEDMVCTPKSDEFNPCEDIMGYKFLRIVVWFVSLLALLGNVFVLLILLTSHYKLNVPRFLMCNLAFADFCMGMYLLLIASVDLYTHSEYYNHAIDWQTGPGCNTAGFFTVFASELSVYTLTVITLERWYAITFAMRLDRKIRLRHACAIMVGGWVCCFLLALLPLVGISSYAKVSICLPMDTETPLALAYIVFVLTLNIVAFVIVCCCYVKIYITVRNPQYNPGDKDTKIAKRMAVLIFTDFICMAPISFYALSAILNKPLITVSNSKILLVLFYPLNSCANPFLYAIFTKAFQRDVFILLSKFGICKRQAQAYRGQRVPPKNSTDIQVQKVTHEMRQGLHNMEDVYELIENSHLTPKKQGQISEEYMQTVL
In short: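 TSHR-HEK293 cells were plated and held 18 h at 37C/5% CO2, then given compound plus Ro20-1724 and stimulated with TSH at 1.5 ng/mL final. After 30 min at room temperature, cAMP was detected with cAMP-d2/anti-cAMP-cryptate (1 h) by fluorescence.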

[19] = qHTS assay to identify small molecule phospholipidosis (PLD) inducers (AID 1259344; active = well fitted curve in the direction sought with a large enough effect; an effect the other way counts as inactive or inconclusive)
In short: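 HepG2 cells on collagen I, attached 4 h at 37 C, were co-treated with compound and LipidTOX Red dye for 24 h at 37 C, then fixed with paraformaldehyde plus Hoechst 33342 and imaged by high-content microscopy for phospholipid accumulation.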

[20] = qHTS assay to identify small molecule agonists of the androgen receptor (AR) signaling pathway in the presence of an antagonist - cell viability counter screen (AID 1259379); note: series mostly up to about 92 µM; nearly all actives have a fitted effect of over 25% in size
In short: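 MDA-kb2 human breast carcinoma cells (stable MMTV-luciferase, AR/GR responsive) were seeded 3,000 cells/well, pre-incubated 5 hr at 37C without CO2, then given 3.0uM nilutamide and compounds at 15 concentrations for 16 hr. Viability was read by CellTiter-Fluor fluorescence.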

Measured: Potency

CCCCC(CC)C(=O)OCCOCCOCCOC(=O)C(CC)CCCC (configuration not stated)
not listed: [19] | [20]
inactive: all other assays above

O=C1O[C@H](CO)[C@@H](O)[C@H](O)[C@H]1O
not listed: [4] | [20]
inactive: all other assays above

Cc1ccc(C)c(C)c1
not listed: [19] | [20]
inactive: all other assays above

c1ccc2ccccc2c1
not listed: [4] | [7] | [12] | [13]
inactive: all other assays above

CCC(=O)O
not listed: [4] | [12] | [13] | [17] | [18]
inactive: all other assays above

Nc1cc(-c2ccncc2)c[nH]c1=O
not listed: [18]
inactive: all other assays above

O=Nc1ccc(O)cc1
not listed: [19] | [20]
inactive: all other assays above
